molecular target: Glucose transporter (Leishmania mexicana) (UniProt O61059); assay: ST_JUDE_LEISH: Cytotoxicity at 2uM final concentration against transgenic Leishmania Mexicana promastigotes LmGT2 that are glucose transport deficient and complemented with the L. Mexicana glucose transporter 2. Activity is measured by DNA content using SYBR green in vitro; format: functional

SMILES | inhibition [%]
CCCCOC(=O)[C@H](CCC)NC(=O)c1ccc(NS(=O)(=O)c2ccc3nc(N)[nH]c(=O)c3c2)cc1 | 0.77
O=C(Cc1cccnc1)N(Cc1ccc(-c2ccc(CNCc3cccnc3)cn2)cc1)C1CCN(Cc2ccccc2)CC1 | -1.68
COc1ccccc1CCCON1C(=N)N=C(N)NC1(C)C | 4.51
Cc1cc(N[C@@H](Cc2ccccc2)C(=O)Nc2ccccc2)nc(NCC2CCCCC2)n1 | 10.7
CCN(CC)CCNC(=O)c1ccc(N/C=C2\C(=O)Nc3ccc(S(=O)(=O)Cc4c(Cl)cccc4Cl)cc32)cc1 | -1.08
CC(C)(C)c1ccc(CN2CCC(CNC(=O)c3cc(-c4ccccc4)nc4ccccc34)CC2)cc1 | -1.73
CC(=O)c1ccc(NC(=O)C2c3ccccc3C(=O)N(CC(C)C)C2c2cccs2)cc1 (stereo not given) | 0.34
COc1cc(Nc2ncnc3cc(OC)c(OC)cc23)cc([N+](=O)[O-])c1 | -0.41
CC(C)CCNc1nc(NCc2ccccc2)c2cc(O)ccc2n1 | 1.03
CCN1CCC(N(Cc2ccc(-c3ccc(C(F)(F)F)cc3)cc2)C(=O)Cn2c(CCc3cccc(F)c3F)cc(=O)c3ccccc32)C1 (stereo not given) | -0.49
CCNCCCC(C)Nc1ccnc2cc(Cl)ccc12 (stereo not given) | -2.34
O=S(=O)(c1ccccc1)C1CC1 | -0.5
CCC(C)c1ccc(O)c(NC(=O)c2cncc(Br)c2)c1 (stereo not given) | -2.07
CC(C)(C)CCN1CCC(NC(=O)c2ccc(-c3cccc(C(F)(F)F)c3)s2)CC1 | 3.83
CC(C)(C)OC(=O)NCc1ccc(Nc2nnc(-c3cccc(C(=O)NCc4cc(C(F)(F)F)cc(C(F)(F)F)c4)c3)o2)cc1 | 5.41
CCCCCCNC(=N)c1ccc(OCCCCCOc2ccc(C(=N)NCCCCCC)cc2)cc1 | 37.2
CS(=O)(=O)N(CC(O)Cn1c2ccc(Cl)cc2c2cc(Cl)ccc21)c1ccccc1 (stereo not given) | 2.64
CCCCCCCNCCNc1cc(C)nc2ccccc12 | 2.79
NC(=O)C1Cc2ccccc2CN1CC(=O)Nc1ccccc1Sc1ccccc1 (stereo not given) | 2.18
Cc1cc(=O)c(-c2ccc(Oc3ccc(C(F)(F)F)cc3)cc2)c(C)n1O | -1.9
CCOc1ccccc1C(=O)Nc1cccc(-c2nc3ncccn3c2C)c1 | -0.34
Cn1cncc1-c1ccc2c(-c3ccsc3)cnc(N)c2c1 | 6.81
CCCN(CCC)CCCNc1ccc(C(=O)Nc2ccc(C(C)C)cc2)cc1[N+](=O)[O-] | 13.2
CN1CCN(CC(O)CNC(=O)Nc2ccc(Br)cc2)CC1 (stereo not given) | -0.7
COc1cc(NC(=O)C(c2ccc(Cl)cc2)C(C)C)cc(OC)c1OC (stereo not given) | 5.89

Source: ChEMBL document CHEMBL3433997, “St. Jude Leishmania screening dataset” (2016)
